Laboratory results as given in ChEMBL document CHEMBL3988442, “University of Dundee, Small-Polar-MMV Screening Library” (2021).

target: AMP-activated protein kinase, AMPK (Homo sapiens) (UniProt P54646+O43741+P54619+Q9UGJ0+Q9Y478+Q13131+Q9UGI9); assay: AMP-dependent Kinase enzyme assay. An in vitro enzyme assay that detects ADP turnover that is directly proportional to AMPK activity. This uses naive AMPK that is activated during the assay with MK-8722; format: functional; design: scale not given: direction of the effect not stated beside the values; settings: 30 µM

Structure (SMILES) | Percent Effect [%]
CN1CSC[C@H]1C(=O)N1CCC(CCc2ccccc2)CC1 | -1.47
CCc1nn(C)c(Cl)c1CN1CCCC2(C1)CN(C)C(=O)O2 (stereo not given) | 5.15
Cc1cnn(C2CCCN(C(=O)c3cc[nH]n3)C2)c1 (stereo not given) | -0.778
COc1cnc(N2CC(N3CCOCC3)C2)nc1-c1ccnn1C | -7.62
COC(=O)c1ccoc1CN(C)CC(=O)NC1CC1 | -3.6
CS(=O)(=O)CC1(CNc2c(C#N)cnc3ccc(Cl)cc23)CC1 | 5.05
COC(=O)c1cccc(C(=O)N(CCC#N)CC(C)(C)C)c1 | 2.62
COc1ccc(N2CCN(Cc3noc(CC(C)C)n3)C(C)C2=O)cc1 (stereo not given) | 0.845
Cc1nc(COc2ccc(S(=O)(=O)N(C)C)cc2)sc1C | 5.76
Cc1nccn1CCN(C)C(=O)c1cn(CC2CCCCC2)nn1 | 9.45
Cc1[nH]c2c(F)cccc2c1CC(=O)NC1CCCCNC1=O (stereo not given) | 10.4
CC(CN(C)Cc1cccc(-n2cccn2)c1)C(F)(F)F (stereo not given) | -9.02
O=C(CCCN1CCCCC1)NC(C(=O)O)c1ccc(Cl)cc1 (stereo not given) | 6.04
CCSc1cc(C(=O)N(C(C)C)C2CC2)ccn1 | 0.102
OCCN1CCN(Cc2coc(-c3ccccc3Cl)n2)CC1 | -12.1
Cc1noc(CCCC(=O)N2CSCC2C(=O)NCC2CC2)n1 (stereo not given) | -0.369
CCn1c(C2CCCNC2)nn(CCn2cncn2)c1=O (stereo not given) | -3.33
Cc1ccc(CCCC(=O)N2CC(=O)Nc3cccnc32)s1 | 2.25
CCC(C)(CC(=O)OC)NCc1noc(C)n1 (stereo not given) | 1.21
Cc1ccc(CCc2nc(C3CCOC3)no2)o1 (stereo not given) | 10.1

Structure (SMILES) | Percent Effect [%]
O=C(COc1cccc(Cl)c1)N1CCOCC(O)(CN2CCCC2)C1 (stereo not given) | 6.36
O=C(NC1CC1)c1cnc2n1CCCC2 | -4.04
CN1CCN(CCOc2ccc(NC(=O)c3ccncc3)cc2)CC1 | 0.498
Cc1cc(=O)n2nc(Oc3ccc(C#N)cc3Cl)sc2n1 | -3.6
CCc1cnc(N)nc1NCCC(=O)NC1CCCCC1 | -4.74
CN1CCC(Nc2ccc(Cl)cc2OCC(F)(F)F)C1=O (stereo not given) | -3.53
Cc1cnn(C2CN(c3ccccc3S(=O)(=O)C(F)(F)F)C2)c1 | 9.6
Cc1nn(CC(=O)NCC2(C(N)=O)CCOCC2)c(C)c1Cl | 2.14
Cc1cc(N2CCCC(N(C)C)C2)n2nccc2n1 (stereo not given) | 1.81
O=C(C1CNCCN1C(=O)CCOc1ccccc1)N1CCCC1 (stereo not given) | 8.73
COC(CNC(=O)c1ccc[nH]1)c1cccc(Cl)c1 (stereo not given) | 1.53
CN(Cc1ncc(-c2ccccc2C(=O)O)s1)c1ncccn1 | -8.09
Cc1ccc(N(CCC#N)C(=O)CCc2cscn2)cc1C | -7.79
CC1(C)OC(=O)N(CCOc2ccc(F)cc2)C1=O | 5.04
N#Cc1ccc(SCCC(=O)NC(N)=O)cc1 | -6.73
Cc1c(NC(=O)NCCO)cccc1OC1CCCC1 | -2.68
CCS(=O)(=O)CCCN1CCSCC1c1ccc(Cl)cc1 (stereo not given) | -4.64
COc1nccc(N2CC[C@@H](N3CCN(C)CC3)[C@H](O)C2)c1C#N | -9.72
CCN(Cc1cnn(CC)c1)Cc1c(Cl)cncc1Cl | 6.24
COC(=O)CC1CCCCN1CC(=O)Nc1cc(F)ccc1F (stereo not given) | 7.24
